# This is a sample that favours compounds with a hit; in the whole collection about 4.2% have one here.
# GDH-TPI counter-1: GDH-TPI coupling enzyme inhibitors, primary screen, artefact control for M. tuberculosis FBA inhibitor project, biochemical, absorbance, full deck; inhibition, % at 4.8 µM; GDH-TPI coupled enzyme counterscreen, NADH absorbance; 360,000 compounds, 1.2% hits; in the data active means inhibition above about 30%;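 further: 0% = DMSO wells and 100% = wells lacking the enzyme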
# RecA splice inh: Mtb RecA intein splicing inhibitors, primary screen, biochemical, fluorescence, HTS; 290,000 compounds, 0.75% hits; inhibition, % (concentration not given with the values); cell-free RecA intein splicing; Protein RecA (Mycobacterium tuberculosis (strain ATCC 25618 / H37Rv)), P9WHJ3; in the data active means inhibition above about 30%;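 further: 0% = vehicle wells and 100% = reference inhibitor control wells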
# BJeLR lethal: MLPCN primary cell-based screen for lethality selective to Ras in HRASV12 cells | BJeLR (HRASV12) viability, CellTiter-Glo ATP luminescence, 48 h | inhibition, % (concentration not given with the values) | 300,000 compounds, 0.17% hits; in the data active means inhibition above about 50%
# PrPC TRFRET: inhibitors of human cell surface prion protein PrPC, primary screen, cell-based, TR-FRET | 370,000 compounds, 0.43% hits | TR-FRET read-out | inhibition, % at 13.8 µM | Major prion protein (Homo sapiens), P04156; in the data active means inhibition above about 24%; further: 0% = median of the test wells and 100% = reference compound wells
# FBA Mtb inh: Mtb FBA enzyme inhibitors, primary screen, biochemical, fluorescence, strain H37Rv; Fructose-bisphosphate aldolase (Mycobacterium tuberculosis (strain ATCC 25618 / H37Rv)), …; purified M. tuberculosis FBA, fluorescence read-out; inhibition, % at 1 µM; 360,000 compounds, 2.3% hits;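 further: 0% = vehicle and 100% = reference inhibitor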
# Mtb FBA inh conf: M. tuberculosis aldolase blockers, biochemical, fluorescence, strain H37Rv, confirmation | shares compounds with FBA Mtb inh | purified M. tuberculosis FBA, fluorescence read-out | inhibition, % at 1 µM | 5,600 compounds, 78% hits;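 further: 0% = vehicle wells and 100% = reference inhibitor wells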
# GDH-TPI counter-2: GDH-TPI coupling enzyme inhibitors, artefact control for M. tuberculosis FBA inhibitor project, biochemical, fluorescence, high throughput. inhibition, % at 1 µM. shares compounds with FBA Mtb inh. GDH-TPI coupled enzyme counterscreen. 5,600 compounds, 81% hits; in the data active means inhibition above about 10%
# GDH-TPI DR: GDH-TPI coupling enzyme inhibitors, dose response, artefact control for M. tuberculosis FBA inhibitor project, biochemical, fluorescence, IC50 | shares compounds with FBA Mtb inh | GDH-TPI coupled enzyme assay, artifact counterscreen | IC50, µM | 170 compounds, 79% hits; call rule not given here
# Numbers without * were called inactive; nt = no result shown; + = active, no number. Unless noted, no stated cut-off is given here; in the data, active means inhibition above about 27%; inactive means the rest.
SMILES,GDH-TPI counter-1,RecA splice inh,BJeLR lethal,PrPC TRFRET,FBA Mtb inh,Mtb FBA inh conf,GDH-TPI counter-2,others
Cc1cc(=O)oc2c(C)c(OCC(=O)c3ccccc3)ccc12,3,1,2,2,0,nt,nt,
CCCC1CCC2(CCCN2CCOC(=S)Nc2cccc(Cl)c2)CC1 (stereo unspecified),nt,nt,nt,5,nt,nt,nt,
CCOC(=O)c1c2c(n(-c3ccc(OC)cc3)c1C)C(=O)C(=O)c1ccccc1-2,11,nt,nt,nt,-7,nt,nt,
Cc1ccc2ccc(C#N)cc2c1O,18,nt,nt,-6,36*,+,+,
Cc1c(C(=O)Nc2cccc(Cl)c2)c2ccccn2c1CCc1ccncc1,23,nt,3,3,26,nt,nt,
O=C1c2c(-c3ccc(Br)cc3)noc2CCN1Cc1cn(Cc2cccnc2)nn1,nt,nt,nt,-6,nt,nt,nt,
CCn1c(SCC(=O)NN=Cc2cc(OC)ccc2OC)nnc1-c1ccc(OC)cc1,nt,nt,nt,2,nt,nt,nt,
CN(C)S(=O)(=O)c1cccc(NC(=O)CSc2nc3ccccc3[nH]2)c1,6,3,7,-1,2,nt,nt,
CCOc1c2ccc(C(=O)NCc3ccc(C)cc3)cc2nn1CCOC,0,-2,-1,-10,44*,142*,117*,
COc1ccc(-c2cc(C(=O)N(C)CC(=O)Nc3cccc(F)c3)c3ccccc3n2)cc1,7,0,-2,2,54*,115*,83*,
CN(C)CCCNC(=O)N1c2ccccc2Sc2ccccc21,-14,nt,2,-6,59*,+,+,
CCOc1nc(-c2ccccc2)ccc1-c1noc(COc2ccccc2)n1,3,6,-1,-1,3,nt,nt,
O=c1[nH]c(=S)n(C2CC2)c(O)c1/C=N/Nc1ccccc1,19,-9,-15,-6,-5,nt,nt,
O=C(OC1CC2CCC(C1)[N+]21CCCC1)C(O)(c1ccccc1)c1ccccc1 (stereo unspecified),nt,nt,nt,2,nt,nt,nt,
CN(C)c1ccc(-c2ccnc3c2CC(C)(C(=O)NCc2cccc(Cl)c2)O3)cc1 (stereo unspecified),18,nt,nt,6,62*,58*,39*,
CCCC1=C(C(=O)OCC)C(c2ccco2)C(C#N)=C(N)O1 (stereo unspecified),6,-3,-5,-3,57*,99*,68*,
CCN(CC(=O)Nc1ccc2c(c1)OCCO2)S(=O)(=O)c1ccc(C)cc1,4,4,2,4,-3,nt,nt,
CCOc1ccc(-n2c(COc3ccc(C)cc3)nnc2SCC(=O)Nc2ccc(F)c(F)c2)cc1,nt,nt,nt,-3,nt,nt,nt,
O=C(NC(C(=O)N1CCCC1C(=O)NC1CCCC1)c1ccccc1)c1cccs1 (stereo unspecified),nt,nt,nt,-5,nt,nt,nt,
CC(=O)c1ccc(-c2ccc(C(=O)NCC(c3ccco3)N(C)C)o2)cc1 (stereo unspecified),47*,nt,nt,-15,68*,-2,-2,
c1ccc(-c2nc(-c3cccs3)[nH]c2-c2ccccc2)cc1,18,nt,-1,-3,63*,+,178*,
CCN(CC)c1ccc2ccc(=O)oc2c1,6,-348,-2,-14,53*,74*,67*,
CC(=O)OC1CCC2(C)C(COc3ccc4ccc(=O)oc4c3)C(C)(O)CCC2C1(C)C (stereo unspecified),22,9,3,16,79*,42*,38*,
C=CCNC(=O)/C(C#N)=C/c1c(N2CCCCCC2)nc2ccccn2c1=O,9,2,2,-19,37*,5,-2,
Nc1[nH]c(C(=O)c2ccccc2)c(-c2ccc(Cl)cc2)c1C(=O)c1c[nH]c2ccccc12,nt,nt,nt,-6,nt,nt,nt,
SMILES,GDH-TPI counter-1,RecA splice inh,BJeLR lethal,PrPC TRFRET,FBA Mtb inh,Mtb FBA inh conf,GDH-TPI counter-2,others
CCOC(=O)N1CCC(NC(=O)CSCc2nc(-c3ccc(C)cc3)oc2C)CC1,-2,-1,0,3,51*,21,20*,
C/C(=N\Nc1ncc(Cl)cc1Cl)c1ccc(N2CCOCC2)cc1,19,-6,3,-1,8,nt,nt,
CC(C)C[C@@H]1COc2cc(F)ccc2S(=O)(=O)N1C,nt,nt,nt,12,nt,nt,nt,
Cc1ccn2c(c1)nc(=O)c1cc(S(=O)(=O)N3CCOCC3)ccc12,10,0,7,4,79*,153*,109*,
C=CCn1c(SCC(N)=O)nnc1-c1ccc(C)cc1,nt,nt,nt,-4,nt,nt,nt,
CCN(C[C@H]1N[C@@](Cc2ccccc2)(C(=O)OC)[C@H]2C(=O)N(Cc3ccccc3)C(=O)[C@@H]12)S(=O)(=O)c1ccccc1,10,nt,nt,5,-2,nt,nt,
CC(C)=CC(=O)O[C@@H]1Cc2c(ccc3ccc(=O)oc23)OC1(C)C,16,nt,nt,-5,33*,35*,26*,
C[C@]12c3[nH]c4cc(-c5ccco5)ccc4c3CCN1C(=O)[C@@H](CC(=O)NCCN1CCOCC1)C[C@@H]2C(=O)N1CCOCC1,11,nt,nt,-6,46*,+,+,
COC(=O)[C@]12C[C@H](CC(=O)N3CCSCC3)C(=O)N(Cc3ccco3)C1=C[C@H](COCc1ccccc1)O[C@@H]2C,nt,nt,nt,8,nt,nt,nt,
COc1ccc(/C=C2\Oc3ccccc3C2=O)cc1,12,nt,nt,4,84*,18,8,GDH-TPI DR=1.6*
CCc1cc(=O)n2[nH]c(-c3ccccc3)c(-c3ccccc3)c2n1,12,-1,1,-4,34*,150*,111*,
COC(=O)c1[nH]c2ccccc2c1Sc1ccccc1,13,1,1,24,77*,95*,73*,
O=C(COc1ccc2c3c(c(=O)oc2c1)CCCC3)NCCCn1ccnc1,6,-2,-2,-3,29*,+,194*,
CCOC(=O)c1cc(-c2cccs2)nc2onc(C)c12,-6,-19,-4,1,42*,82*,74*,
CCO[C@@H]1c2c(ccc3ccc(=O)oc23)OC(C)(C)[C@H]1O,17,nt,nt,4,56*,21,8,GDH-TPI DR=2.9*
Nc1[nH]c(C(=O)c2ccccc2)c(-c2ccc(Cl)cc2)c1C(=O)c1c[nH]c2ccc(F)cc12,nt,nt,nt,3,nt,nt,nt,

# Screens as filed in PubChem BioAssay.
